Bioassay records as filed in PubChem.
A selection: hits, their analogues and other compounds. The true share with any hit is near 2.9%.
EBNA-1 inh = blocks EBNA-1 binding to DNA; inhibition, % at 14.8 µM; actives 0.34% (n = 300,000); EBNA-1 DNA binding, fluorescence polarization; in the data active = inhibition above about 28%
ZTA DNA inh = counter-screen for EBNA-1 inhibitors: inhibitors of Epstein-Barr virus ZTA; P03206; ZTA-DNA binding, fluorescence polarization; inhibition, % at 11 µM; actives 0.15% (n = 320,000); AID 2234; in the data active = inhibition above about 33%
Target sequence (P03206 whole entry, looked up): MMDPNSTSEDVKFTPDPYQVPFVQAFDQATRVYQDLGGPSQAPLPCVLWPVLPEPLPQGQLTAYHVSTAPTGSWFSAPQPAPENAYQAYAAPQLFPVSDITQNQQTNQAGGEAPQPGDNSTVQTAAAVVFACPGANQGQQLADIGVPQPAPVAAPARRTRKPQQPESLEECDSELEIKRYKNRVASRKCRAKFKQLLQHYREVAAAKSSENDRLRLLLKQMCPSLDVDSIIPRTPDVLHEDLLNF
PAFAH2 FP inh = PAFAH2 (human) inhibition; actives 0.99% (n = 340,000); inhibition, % at 3.39 µM; recombinant PAFAH2, FP-rhodamine activity probe, fluorescence polarization; Q99487;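 active = inhibition above the mean over all tested compounds plus 3 SD, cut at about 30% in these data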;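 also: inhibitors block probe labeling of enzyme so polarization drops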
PAFAH1B3 inh = PAFAH1B3 (human) inhibition; actives 0.28% (n = 340,000); AID 492972; inhibition, % at 3.39 µM; recombinant PAFAH1B3, FP-rhodamine probe, fluorescence polarization; Q15102;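 active = inhibition above the screen-wide average of all tested compounds plus 3 SD, cut at about 25% in these data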
Target sequence (Q15102 whole entry, looked up): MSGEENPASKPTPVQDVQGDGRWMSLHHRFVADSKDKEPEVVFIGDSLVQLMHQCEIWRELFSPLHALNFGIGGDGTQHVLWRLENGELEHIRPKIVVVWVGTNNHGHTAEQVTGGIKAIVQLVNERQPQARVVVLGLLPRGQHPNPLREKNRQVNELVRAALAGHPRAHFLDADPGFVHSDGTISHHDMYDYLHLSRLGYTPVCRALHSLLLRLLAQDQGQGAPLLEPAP
PAFAH1B2 inh = inhibitors of human PAFAH1B2 | recombinant PAFAH1B2, FP-rhodamine activity probe, fluorescence polarization | actives 1.2% (n = 340,000) | P68402 | AID 492953 | inhibition, % at 3.39 µM;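 active = inhibition above the mean of all tested compounds plus 3 SD, cut at about 24% in these data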
Target sequence (P68402 whole entry, looked up): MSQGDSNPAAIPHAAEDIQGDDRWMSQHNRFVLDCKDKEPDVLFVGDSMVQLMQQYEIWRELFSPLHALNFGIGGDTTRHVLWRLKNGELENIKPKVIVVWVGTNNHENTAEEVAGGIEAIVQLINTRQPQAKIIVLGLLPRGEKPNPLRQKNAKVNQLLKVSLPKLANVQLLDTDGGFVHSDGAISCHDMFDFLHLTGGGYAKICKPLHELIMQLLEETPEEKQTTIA
rCAG binder = r(CAG) repeat RNA binding; TO-PRO-1 dye displacement fluorescence; inhibition, % at 3 µM; actives 1.3% (n = 370,000); AID 651821;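 active = inhibition above the plate cutoff, the mean of all test compounds on that plate plus 3 SD, cut at about 35% in these data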;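 also: higher means more dye released from RNA so lower well fluorescence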
rCAG binder conf = r(CAG) RNA repeat binding, confirmation. shares compounds with rCAG binder. TO-PRO-1 dye displacement fluorescence. inhibition, % at 3 µM. actives 70% (n = 4,300). AID 652065;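 active = inhibition above a per-plate cutoff, the mean inhibition of sample wells plus 3 SD, cut at about 35% in these data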;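 also: loss of TO-PRO-1 fluorescence as compound displaces dye from 1x1 AA loop RNA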
DNA CAG counter = counter-screen for rCAG RNA binders: DNA CAG dye complex inhibitors; inhibition, % at 3 µM; actives 94% (n = 4,300); shares compounds with rCAG binder; d(CAG) DNA oligo TO-PRO-1 dye displacement, fluorescence; AID 652068;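 active = inhibition above its plate's cutoff, the mean test-well inhibition plus 3 SD, cut at about 4.8% in these data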;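 also: hits displace the dye from DNA and so lower well fluorescence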
dCAG dye DR = disrupts DNA CAG TO-PRO-1 complex in dose response; AID 686960; shares compounds with rCAG binder; IC50, µM; DNA CAG/GTC duplex TO-PRO-1 dye displacement fluorescence; actives 20% (n = 250); in the data active = IC50 below about 10 µM
Large screens that a line does not name were inactive (follow-up assays come after a bar, where shown).

CN1C2CCC1CC(NC(=O)c1cc(S(=O)(=O)N(C)C)c(Cl)cc1Cl)C2 (stereo not drawn)	none (no result: EBNA-1 inh)
Cc1c(OCc2nn[nH]n2)ccc2c3c(c(=O)oc12)CCC(C)C3 (stereo not drawn)	rCAG binder 42 | rCAG binder conf inactive | DNA CAG counter 4.7
CCSc1nnc(NC(=O)c2cccc(S(=O)(=O)N(C)c3ccccc3)c2)s1	none
COC(=O)[C@]12CCCCC=C1N(Cc1ccc(OC)cc1)C(=O)[C@@H]2CC(=O)NCCC(C)C	none (no result: EBNA-1 inh, ZTA DNA inh, PAFAH2 FP inh, PAFAH1B3 inh, PAFAH1B2 inh)
Cc1cccc(OCC(=O)Nc2cc(NC(=O)COc3cccc(C)c3)cc(C(=O)O)c2)c1	rCAG binder 63 | rCAG binder conf 61 | DNA CAG counter 22
CC(C)(C)c1ccc(S(=O)(=O)NC(=O)C2(C)CCN2C(=O)Cc2cc(F)ccc2F)cc1 (stereo not drawn)	rCAG binder 38 (no result: EBNA-1 inh, ZTA DNA inh, PAFAH2 FP inh, PAFAH1B3 inh, PAFAH1B2 inh) | rCAG binder conf inactive | DNA CAG counter 5.6
COc1ccc2[nH]c(C)c(-c3csc(N)n3)c2c1	rCAG binder 37 | rCAG binder conf inactive | DNA CAG counter 11
Oc1ccc(-c2cc(-c3ccc(O)cc3)nc(-c3ccccc3)n2)cc1	rCAG binder 64.8 | rCAG binder conf 50.6 | DNA CAG counter 26.5 | dCAG dye DR inactive
CCc1nc2nc(C)c(NS(=O)(=O)c3ccc(C4CCCCC4)cc3)c(=O)n2[nH]1	rCAG binder 49 | rCAG binder conf 44 | DNA CAG counter 14
Cc1ccc(NC(=O)COc2ccc(N(C)S(=O)(=O)c3ccc(F)cc3)cc2)cc1	none (no result: EBNA-1 inh)
O=C(COc1ccccc1/C=C1\SC(=O)NC1=O)Nc1ccc(F)cc1	rCAG binder 51.6 | rCAG binder conf 44.9 | DNA CAG counter 15.6
COC(=O)C1(C(=O)OC)C[C@H](c2ccc(OC)cc2)N(Cc2ccccc2OC)[C@@H]1c1cccs1	none (no result: EBNA-1 inh, ZTA DNA inh, PAFAH2 FP inh, PAFAH1B3 inh, PAFAH1B2 inh)
Cn1c(NCCO)nc2c1c(=O)n(Cc1cccc(Cl)c1)c(=O)n2C	none
O=c1oc2ccccc2c2oc3cc(O)c(O)cc3c12	PAFAH2 FP inh 34, rCAG binder 41 | rCAG binder conf 53 | DNA CAG counter 28
CCCCn1c(N)c(N(CCOC)C(=O)CSc2n[nH]c(-c3ccc(C)cc3)n2)c(=O)[nH]c1=O	none
CN(Cc1ccccc1)C(=O)C1CCN(S(=O)(=O)c2ccc3nc4c(c(C(=O)O)c3c2)CCCC4)CC1	rCAG binder 54 | rCAG binder conf 54 | DNA CAG counter 17
CCOC(=O)C1=C(O)/C(=C/c2ccc(OCC(=O)O)c(OCC)c2)SC1=Nc1ccccc1	none
CC1(C(=O)NS(=O)(=O)c2cccc(OC(F)F)c2)CCN1C(=O)c1ccccc1CCc1ccccc1 (stereo not drawn)	rCAG binder 61 (no result: EBNA-1 inh, ZTA DNA inh, PAFAH2 FP inh, PAFAH1B3 inh, PAFAH1B2 inh) | rCAG binder conf 54 | DNA CAG counter 17
Cc1ccccc1NC(=O)CCS(=O)(=O)c1ccccc1	none (no result: EBNA-1 inh, ZTA DNA inh, PAFAH2 FP inh, PAFAH1B3 inh, PAFAH1B2 inh)
Nc1nonc1C(=O)NCCNS(=O)(=O)c1ccc(F)cc1	none
Cc1ccc(C(=O)/C=C/c2cc(Br)cc(Br)c2O)o1	PAFAH2 FP inh 34, rCAG binder 60 | rCAG binder conf 46 | DNA CAG counter 16
O=C(CSc1nnc(-c2ccccn2)n1-c1ccccc1)Nc1ccccc1-c1ccccc1	none (no result: EBNA-1 inh, ZTA DNA inh, PAFAH2 FP inh, PAFAH1B3 inh, PAFAH1B2 inh)
CCN(CC)C(=O)CC[C@@H]1CC[C@]2(CCCN(C(=O)C(C)(C)C)C2)O1	none (no result: EBNA-1 inh, ZTA DNA inh, PAFAH2 FP inh, PAFAH1B3 inh, PAFAH1B2 inh)
Cc1ccc(S(=O)(=O)N2C3CCCCC3O[C@H]2CC(=O)c2cccs2)cc1 (stereo partly drawn)	none (no result: EBNA-1 inh, ZTA DNA inh, PAFAH2 FP inh, PAFAH1B3 inh, PAFAH1B2 inh)
CN(C)S(=O)(=O)c1cc(C(=O)O)c(NC2CCCCC2)cc1Cl	rCAG binder 45 | rCAG binder conf inactive | DNA CAG counter 6.2
COc1cc(NS(=O)(=O)c2ccc(N/C=C\C(=O)c3ccc(OC)c(OC)c3)cc2)nc(OC)n1	rCAG binder 35 | rCAG binder conf 46 | DNA CAG counter 14
CC(C)(C)c1ccc2c(c1)OC(C(=O)N/N=C\c1ccc(-c3cccc(C(=O)O)c3)o1)CO2 (stereo not drawn)	rCAG binder 41 | rCAG binder conf 77 | DNA CAG counter 43
O=C(NNC(=S)NC1CCCCC1)c1cccc(S(=O)(=O)Nc2ccccc2Cl)c1	rCAG binder 56.3 | rCAG binder conf 50.6 | DNA CAG counter 19.3
CC1(C(=O)Nc2ccccc2)CCN1C(=O)C1(c2ccccc2)CC1 (stereo not drawn)	none (no result: EBNA-1 inh, ZTA DNA inh, PAFAH2 FP inh, PAFAH1B3 inh, PAFAH1B2 inh)
Cc1noc(NS(=O)(=O)c2ccc(NC(=O)c3ccc(Cl)c(S(=O)(=O)N(C)c4ccccc4)c3)cc2)c1C	rCAG binder 91 (no result: EBNA-1 inh, ZTA DNA inh) | rCAG binder conf 84 | DNA CAG counter 55
O=C(O)CN1C(=O)/C(=C\c2cc(Br)ccc2OCc2ccc([N+](=O)[O-])cc2)SC1=S	rCAG binder 76.6 | rCAG binder conf 94.4 | DNA CAG counter 75.2
N=C1S/C(=C\c2ccc(-c3ccccc3C(=O)O)o2)C(=O)N1c1ccc2c(c1)OCO2	rCAG binder 42.3 (no result: EBNA-1 inh, ZTA DNA inh) | rCAG binder conf inactive | DNA CAG counter 10.1
C=CCOc1c(Br)cc(/C=C2\SC(=Nc3ccccc3)NC2=O)cc1OC	none (no result: EBNA-1 inh, ZTA DNA inh)
C#CCNC(=O)C[C@@H]1C(=O)N2CCCC3=C2[C@@]1(C(=O)OCC)CCC3	rCAG binder 35 (no result: EBNA-1 inh, ZTA DNA inh, PAFAH2 FP inh, PAFAH1B3 inh, PAFAH1B2 inh) | rCAG binder conf inactive | DNA CAG counter inactive
COc1ccc(-c2csc(N3C(=O)C4C5c6ccccc6C(c6ccccc65)[C@@H]4C3=O)n2)cc1 (stereo partly drawn)	none
Cc1ccc(C)c(S(=O)(=O)Nc2ccccc2C(=O)Nc2ccc(S(=O)(=O)Nc3ncccn3)cc2)c1	rCAG binder 77.4 | rCAG binder conf 50.6 | DNA CAG counter 18.2
CC(c1ccco1)N(C(=O)c1cc(Cl)cc(Cl)c1)c1ccccn1 (stereo not drawn)	none
Oc1ccc(/C=N/NC(=S)Nc2cccnc2)c(O)c1O	rCAG binder 44 (no result: EBNA-1 inh, ZTA DNA inh) | rCAG binder conf 39 | DNA CAG counter 15
Cc1ccc(Sc2ccc(S(=O)(=O)Nc3ccc(C(=O)O)cc3)cc2)cc1C	PAFAH1B2 inh 56, rCAG binder 49 (no result: EBNA-1 inh, ZTA DNA inh) | rCAG binder conf 43 | DNA CAG counter 13
CC1(C(=O)NS(=O)(=O)c2ccc3c(c2)CCO3)CCN1C(=O)c1ccccc1CCc1ccccc1 (stereo not drawn)	rCAG binder 42 (no result: EBNA-1 inh, ZTA DNA inh, PAFAH2 FP inh, PAFAH1B3 inh, PAFAH1B2 inh) | rCAG binder conf 42 | DNA CAG counter 11
NC(=O)N/N=C/c1ccc(N2CCOCC2)s1	none
